Reference: PubChem BioAssay (NCATS)
Where “and” joins values, the source holds several entries; their conditions need not be identical. Equal entries are not always repeated. Inconclusive results are not listed. Calls of active or inactive are those of the source. The call rests on the fitted dose curve; in most records, active means well fitted cell-killing curve with a large enough effect; inconclusive means small, poorly fitted or top-dose-only effect; inactive means no such curve, though single readings can be large or run the other way.

test: qHTS of pediatric cancer cell lines to identify multiple opportunities for drug repurposing: Confirmatory screen for BT-37 cells (AID 1347117); details: BT-37 pediatric cancer cells, viability; series mostly up to 45.9 µM; further: nearly all actives have a fitted effect of over 55% in size
Text: Drug repurposing or repositioning has been offered as a strategy for drug development in oncology programs. This approach has special potential for childhood cancers and other rare or orphan diseases, where the expected return on new drug development has been a disincentive to pharmaceuticals.
In this project we exploit the poly-pharmacology of drugs to discover new indications via phenotypic screening of a panel of 19 well-characterized cell lines derived from solid tumors seen in children and adolescents. The goal is to identify approved drugs with previously unrecognized anticancer properties that has the potential to reveal new mechanisms and biological processes involved in carcinogenesis or drug resistance. We employed a titration-based paradigm (quantitative high-throughput screening or qHTS), where all compounds were tested at multiple concentrations for their effect on cell viability. Concentration-response curves (CRCs) were derived directly from the primary screen, and both potency and efficacy values were used to identify compounds with robust bioactivity profiles. We screened the NIH Chemical Genomics Center (NCGC) Pharmaceutical Collection (NPC) and Mechanism Interrogation Plate (MIPE) small molecule collections of approved and investigational compounds against these cell lines; and measured metabolically active cells after 48 hours of compound treatment as a proxy for cell viability.
Assay Submitter: Nathalia J. Martinez, National Center for Advancing Translational Sciences, National Institutes of Health, Rockville, MD, USA; email: natalia.martinez@nih.gov
[1] Shen, M et al. Quantitative high-throughput phenotypic screening of pediatric cancer cell lines identifies multiple opportunities for drug repurposing. Oncotarget 2017 Dec 19;9(4):4758-4772. PMID 29435139.
The cells were obtained from University of North Carolina (UNC), Pediatric Preclinical Testing Program (PPT), and Coriell Institute (CI).
qHTS cell viability assay:
Cells were assayed in growth media at a density of 500-1,000 cells/well. Five microliters of cells were dispensed into 1,536-well, white, solid-bottom, TC-treated plates (Greiner Bio One) using a multidrop dispenser and incubated at 37 degrees C, 5% CO2, under a humidified atmosphere for 5 hours. Twenty-three nanoliters of compounds and controls (neutral control DMSO or positive control bortezomib at final concentration of 2.3 µM) were subsequently transferred by Kalypsys pintool. For primary screens, the MIPE collection was tested at 11-point dilutions (final concentrations range from 0.78 nM to 46 µM) and the NPC collection at 8-point dilutions (final concentrations range from 0.59 nM to 46 µM). Compounds tested in follow-up screens were assayed at 11-point dilutions. Cells were incubated for 48 hours, followed by addition of 3 µL of CellTiter-Glo (Promega). After a 15 min incubation at room temperature, samples were analyzed for luminescence intensity using a ViewLux High-throughput CCD imager equipped with clear filters.
Potency means the concentration at half of the fitted maximal effect.

SMILES | Potency
O=C(O)c1ccc(-c2c[nH]c3ncc(-c4ccccc4)cc23)cc1C1CCCC1 | inactive
CC=C(C)C(=O)O[C@H]1C(C)=C[C@]23C(=O)[C@@H](C=C(CO)[C@@H](O)[C@]12O)[C@H]1[C@@H](C[C@H]3C)C1(C)C | inactive
COc1cc(N2CCC(N3CCN(C)CC3)CC2)ccc1Nc1ncc(Cl)c(Nc2ccccc2S(=O)(=O)C(C)C)n1 | 14.7 µM (active)
CCCCCCCCCCCC1=C(O)C(=O)C=C(O)C1=O | inactive
COc1ccc(-c2coc3cc(O)cc(O)c3c2=O)cc1 | inactive
Nc1ncnc2c1ncn2[C@@H]1O[C@@H](CO)[C@H](O)[C@H]1O | inactive
COc1ncc(-c2ccc3nccc(-c4ccnnc4)c3c2)cc1NS(=O)(=O)c1ccc(F)cc1F | 0.465 µM (active)
CCOc1ccc(Nc2nc(-c3c(C)nc4ccccn34)cs2)cc1 | 0.293 µM (active)
C=C1C(=O)[C@@]23C(CC[C@@H]1[C@H]2O)[C@@]12CO[C@]3(O)[C@@H](O)[C@@H]1C(C)(C)CC[C@@H]2O (stereo partly drawn) | 18.5 µM (active)
CC1(C)O[C@H]2C[C@@H]3[C@H]4CCC5=CC(=O)C=C[C@]5(C)[C@@]4(F)[C@@H](O)C[C@]3(C)[C@]2(C(=O)CO)O1 | inactive
O=C1c2ccccc2-[n+]2ccc3c([nH]c4ccccc43)c21 | 1.04 µM (active)
CC1(C)S[C@H]2[C@H](NC(=O)[C@@H](N)c3ccc(O)cc3)C(=O)N2[C@@H]1C(=O)O | inactive
COc1cc2ncnc(Nc3ccc(F)c(Cl)c3)c2cc1OCCCN1CCOCC1 | 13.5 µM (active)
CNC1CCC(N(Cc2cccc(-c3ccncc3)c2)C(=O)c2sc3c(F)ccc(F)c3c2Cl)CC1 (stereo not drawn) | 20.8 µM (active)
CC1(C)CCC2=C(O1)c1ccccc1C(=O)C2=O | 23.3 µM (active)
CN(C)C1CCN(C(=O)c2ccc(NC(=O)Nc3nc(N4CCOCC4)nc(N4CCOCC4)n3)cc2)CC1 | 0.147 µM (active)
O=C1C(Cl)=C(NCCN2CCOCC2)C(=O)c2ncccc21 | 1.47 µM (active)
Cc1[nH]c(C=C2C(=O)Nc3ccc(S(=O)(=O)Cc4c(Cl)cccc4Cl)cc32)c(C)c1C(=O)N1CCC[C@H]1CN1CCCC1 | 18.5 µM (active)
CC1(C)CCC(CN2CCN(c3ccc(C(=O)NS(=O)(=O)c4ccc(NCC5CCOCC5)c([N+](=O)[O-])c4)c(Oc4cnc5[nH]ccc5c4)c3)CC2)=C(c2ccc(Cl)cc2)C1 | inactive

SMILES | Potency
O=C1NC(=O)C(=Cc2ccc3c(c2)OC(F)(F)O3)S1 | inactive
CC(C)n1nc(-c2ccc3oc(N)nc3c2)c2c(N)ncnc21 | 0.0369 µM (active)
NS(=O)(=O)c1cccc2c1C(=O)c1cccc(O)c1C2=O | 0.737 µM (active)
O=C(NCc1ccncc1)C12C[C@H]3C[C@@H](C1)CC(c1ccc(Cl)cc1)(C3)C2 | 20.8 µM (active)
CC1(C)CCC[C@@]2(C)[C@@H]1CC[C@@]1(C)OC(=O)C[C@H]21 | inactive
CC[C@]1(O)C[C@@H]2CN(CCc3c([nH]c4ccccc34)[C@@](C(=O)OC)(c3cc4c(cc3OC)N(C=O)[C@@H]3C45CCN4CC=C[C@](CC)([C@H]45)[C@@H](OC(C)=O)[C@]3(O)C(=O)OC)C2)C1 (stereo partly drawn) | inactive
COc1cccc(-c2cc(=O)c3ccccc3o2)c1N | inactive
O=c1[nH]cnc2c1ncn2[C@H]1CC[C@@H](CO)O1 | inactive
O=C(O)CCC1CCC(c2cc(F)ccc2F)(S(=O)(=O)c2ccc(Cl)cc2)CC1 (stereo not drawn) | 16.5 µM (active)
CC[C@]1(O)C[C@@H]2CN(CCc3c([nH]c4ccccc34)[C@@](C(=O)OC)(c3cc4c(cc3OC)N(C)[C@H]3[C@@](O)(C(=O)OC)[C@H](OC(C)=O)[C@]5(CC)C=CCN6CC[C@]43[C@@H]65)C2)C1 | 737 nM (active) and 1.17 µM (active)
Cc1cc(OCCCc2c(C(=O)O)n(Cc3cccnc3)c3c(-c4c(COc5ccc(N6CCN([S+](C)(=O)[O-])CC6)cc5)nn(C)c4C)cccc23)cc(C)c1Cl | 18.5 µM (active)
COc1ccc2c(Oc3ccc(NC(=O)c4c(C)n(CC(C)(C)O)n(-c5ccccc5)c4=O)cc3F)ccnc2c1 | inactive
CC(=O)Nc1ccc([C@H](C)C(=O)Nc2ncc(C(C)C)s2)cc1 | 4.14 µM (active)
CC(=O)Oc1cc2c(s1)CCN(C(C(=O)C1CC1)c1ccccc1F)C2 (stereo not drawn) | inactive
CCc1ccc(OCc2ccccc2C(=O)Nc2ccc3nc(C)cc(N)c3c2)cc1 | 7.37 µM (active)
NC1=N[C@@]2(c3cc(NC(=O)c4ccc(F)cn4)ccc3F)COC[C@@H]2CS1 | inactive
CC(=NNC(=S)N1CCC1)c1ccccn1 | inactive
CO[C@H]1C=CC=C(C)C(=O)NC2=CC(=O)C(NCCN(C)C)=C(C[C@@H](C)C[C@H](OC)[C@@H](O)[C@@H](C)C=C(C)[C@@H]1OC(N)=O)C2=O | 1.17 µM (active)
N[C@@]1(C(=O)O)CS(=O)(=O)[C@H]2[C@H](C(=O)O)[C@H]21 | 0.737 µM (active)
